Measured values as given in the antibiotic and cytotoxicity screens of Wong et al. (2023).
In all, about 39,000 compounds went through this assay and about 3,300 (8.5%) were called active. The sample as a whole holds a higher share of actives than the screen did.

Tested on: HepG2
Assay: cytotoxicity call (relative viability < 0.9)
Conditions: 10 µM

SMILES | cytotoxicity call
C[C@H](CO)N1C[C@H](C)[C@H](CN(C)Cc2ccc(Oc3ccccc3)cc2)Oc2ccc(NC(=O)Nc3ccc(F)cc3)cc2CC1=O | active
CCS(=O)(=O)N1CCO[C@]2(COCCN(c3cncnc3)C2)C1 | inactive
CCS(=O)(=O)N1CC[C@]2(CC1)CN([C@@H](CO)c1[nH]c3cc(ccc3c12)OC)C(=O)Cc1ccccn1 | inactive
COc1ccc(CN(C)C[C@H]2OCCCC[C@@H](C)Oc3ccc(NC(=O)C4CCCCC4)cc3C(=O)N([C@@H](C)CO)C[C@@H]2C)cc1 | inactive
C[C@H](CO)N1C[C@H](C)[C@@H](CN(C)Cc2ccc(F)cc2)Oc2cc(C#CC(C)(C)O)ccc2S1(=O)=O | inactive
O=C(O)CN1CCCCCC1=O | inactive
CC(C)CC#Cc1ccc2c(c1)O[C@@H](CN(C)C(=O)NC1CCCC1)[C@H](C)CN([C@@H](C)CO)S2(=O)=O | inactive
CC(C)NC(=O)Nc1ccc2c(c1)C(=O)N([C@@H](C)CO)C[C@@H](C)[C@@H](CN(C)Cc1ccc(Oc3ccccc3)cc1)O2 | inactive
COc1ccccc1C#Cc1cnc2c(c1)C(=O)N([C@@H](C)CO)C[C@@H](C)[C@@H](CN(C)S(=O)(=O)c1cn(C)cn1)O2 | inactive
C[C@@H]1CN([C@@H](C)CO)C(=O)c2cc(NS(=O)(=O)c3cccs3)ccc2O[C@@H]1CN(C)C(=O)Nc1cccc2ccccc12 | inactive
C[C@@H]1CN([C@@H](C)CO)C(=O)c2cc(N(C)C)ccc2O[C@@H](C)CCCCO[C@H]1CN(C)C(=O)Nc1cccc2ccccc12 | inactive
C[C@@H]1CN([C@@H](C)CO)C(=O)Cc2cc(NS(=O)(=O)c3ccccc3)ccc2O[C@H]1CN(C)Cc1ccc(Oc2ccccc2)cc1 | inactive
COC(=O)[C@H]1c2cc3c(c(O)c2[C@@H](O[C@@H]2O[C@H](C)[C@H](OC)[C@](C)(OC)[C@@H]2OC)C[C@@]1(C)O)C(=O)c1c(O)cc2c(c1C3=O)O[C@H]1O[C@@]2(C)[C@@H](O)[C@H](N(C)C)[C@@H]1O | active
CC(C)NC(=O)N(C)C[C@H]1Oc2c(NC(=O)C3CCCCC3)cccc2C(=O)N([C@H](C)CO)C[C@@H]1C | inactive
C[C@@H]1CN([C@@H](C)CO)C(=O)c2cc(NC(=O)NC3CCCCC3)ccc2O[C@@H](C)CCCCO[C@H]1CN(C)Cc1ccc(Cl)c(Cl)c1 | active
CN1C(=O)c2cc(NC(=O)c3cnccn3)ccc2OC[C@H]2O[C@@H](CC(=O)N[C@H]3CCN(Cc4ccccc4)C3)CC[C@H]21 | inactive
C[C@H](CO)N1C[C@H](C)[C@H](CN(C)CC2CC2)OCCCC[C@H](C)Oc2ccc(NC(=O)CCC(F)(F)F)cc2C1=O | inactive
O=C(CCCCCNC(=O)OCc1ccc(CO[C@H]2C[C@@H](c3ccccc3)C=C(C(=O)N3CCN(Cc4ccccc4)CC3)O2)cc1)NO | inactive
S=C1NCN(C2CCCC2)CN1 | inactive
COc1ccc(NC(=O)N(C)C[C@@H]2Oc3c(NC(=O)CCCCCC(=O)Nc4ccccc4N)cccc3C(=O)N([C@@H](C)CO)C[C@H]2C)cc1 | inactive
COCCCNC(=O)[C@@]1(Sc2ccc(C)cc2)CC(=O)N(Cc2cc(C(F)(F)F)cc(C(F)(F)F)c2)[C@@H]1c1ccc(CO)cc1I | inactive

SMILES | cytotoxicity call
C[C@H](CO)N1C[C@H](C)[C@H](CN(C)C(=O)CN(C)C)Oc2cc(C#CCN(C)C)ccc2S1(=O)=O | inactive
COc1ccc(C(=O)O)c(O)c1OC | inactive
C[C@H]1CCCCO[C@@H](CN(C)C(=O)Nc2cccc3ccccc23)[C@@H](C)CN([C@@H](C)CO)C(=O)c2cc(NC(=O)C3CCCCC3)ccc2O1 | inactive
CN[C@H]1CC[C@@H](c2ccc(Cl)c(Cl)c2)c2ccccc21 | active
CO[C@H]1O[C@H](CO)[C@@H](OC(=O)Nc2ccccc2-c2ccccc2)[C@H](OC(=O)Nc2ccccc2)[C@@H]1OC(=O)Nc1ccccc1 | active
C[C@@H]1CN([C@@H](C)CO)C(=O)Cc2cc(NC(=O)C3CC3)ccc2O[C@H]1CN(C)C(=O)NC1CCCCC1 | inactive
COc1ccc(S(=O)(=O)N(C)C[C@@H]2OCCCC[C@@H](C)Oc3ccc(NS(=O)(=O)c4cn(C)cn4)cc3C(=O)N([C@@H](C)CO)C[C@H]2C)cc1 | inactive
COc1cccc(S(=O)(=O)N2C[C@H](O)COC[C@H]3O[C@H](CC(=O)NCCCN4CCOCC4)CC[C@@H]32)c1 | inactive
C[C@@H]1CN([C@@H](C)CO)C(=O)Cc2cc(NS(=O)(=O)c3ccc(Cl)cc3)ccc2O[C@@H]1CN(C)Cc1ccc(C(F)(F)F)cc1 | active
COc1cccc(NC(=O)N2C[C@@H](O)COC[C@H]3O[C@H](CC(=O)NC4Cc5ccccc5C4)CC[C@@H]32)c1 | inactive
C[C@H]1CN([C@@H](C)CO)C(=O)Cc2cc(NC(=O)CCN3CCOCC3)ccc2O[C@@H]1CN(C)S(=O)(=O)c1ccc(Cl)cc1 | inactive
CC(C)c1cc(C(C)C)c(CC(=O)NS(=O)(=O)Oc2c(C(C)C)cccc2C(C)C)c(C(C)C)c1 | active
Cc1noc(C)c1NC(=O)Nc1ccc2c(c1)CC(=O)N([C@H](C)CO)C[C@H](C)[C@H](CN(C)CC1CC1)O2 | inactive
C[C@@H]1CCCCO[C@@H](CN(C)S(C)(=O)=O)[C@H](C)CN([C@@H](C)CO)C(=O)c2cc(NC(=O)Nc3ccc(C(F)(F)F)cc3)ccc2O1 | inactive
C[C@@]1(F)[C@H](O)[C@@H](CO)O[C@H]1n1ccc(N)nc1=O | inactive
COc1ccc(NC(=O)Nc2ccc3c(c2)C(=O)N([C@H](C)CO)C[C@@H](C)[C@@H](CN(C)Cc2ccc(-c4ccccc4)cc2)O3)cc1 | active
C[C@H]1CCCCO[C@H](CN(C)C(=O)C2CCCCC2)[C@@H](C)CN([C@@H](C)CO)C(=O)c2cc(NC(=O)Nc3ccc(F)cc3)ccc2O1 | active
COc1ccccc1-c1ccc2c(c1)O[C@@H](CN(C)C(=O)c1ccncc1)[C@H](C)CN([C@@H](C)CO)S2(=O)=O | inactive
CCCC(=O)Nc1ccc2c(c1)OC[C@H](C)N(Cc1ccc(-c3ccccn3)cc1)C[C@@H](C)[C@H](OC)CN(C)C2=O | inactive
CO[C@@H]1CN(C)C(=O)c2cc(NC(=O)NC(C)C)ccc2OC[C@@H](C)N(Cc2ccc(-c3ccccn3)cc2)C[C@H]1C | inactive
C[C@@H]1CN([C@@H](C)CO)C(=O)c2cc(NC(=O)Nc3ccc(F)cc3)ccc2O[C@H]1CN(C)Cc1ccc(-c2ccccc2)cc1 | active

SMILES | cytotoxicity call
Cc1ccc(S(=O)(=O)N[C@@H](Cc2ccccc2)C(=O)NCCCn2cc(CN3C(=O)COC[C@H]3c3ccccc3)nn2)cc1 | inactive
C=C1c2cccc(O)c2C(=O)[C@@H]2C(=O)[C@]3(O)C(=O)[C@@H](C(N)=O)C(=O)[C@@H](N(C)C)[C@@H]3[C@@H](O)[C@H]12 | inactive
N=C(N)NCCS | inactive
Cc1ccc(S(=O)(=O)Nc2cccc3c2O[C@@H](CN(C)Cc2ccc(-c4ccccc4)cc2)[C@H](C)CN([C@H](C)CO)C3=O)cc1 | inactive
C[C@H]1CCCCO[C@@H](CN(C)C(=O)Nc2ccc(C(F)(F)F)cc2)[C@@H](C)CN([C@@H](C)CO)C(=O)c2cc(N(C)C)ccc2O1 | inactive
C[C@H]1CN([C@@H](C)CO)C(=O)c2cc(C#CCc3ccccc3)cnc2O[C@@H]1CN(C)CC1CCOCC1 | inactive
C[C@@H]1CCCCO[C@H](CN(C)C(=O)c2ccncc2)[C@H](C)CN([C@@H](C)CO)C(=O)c2cc(NS(=O)(=O)c3ccc(Cl)cc3)ccc2O1 | inactive
Cc1ccc(S(=O)(=O)N(C)C[C@H]2Oc3ccc(N(C)C)cc3CC(=O)N([C@@H](C)CO)C[C@@H]2C)cc1 | inactive
CCCn1nc(C)c(CN)c1C | inactive
COc1ccc(NC(=O)Nc2ccc3c(c2)C(=O)N([C@H](C)CO)C[C@H](C)[C@H](CN(C)C(=O)Nc2ccc4c(c2)OCO4)OCCCC[C@@H](C)O3)cc1 | inactive
C[C@@H]1CCCCO[C@H](CN(C)C(=O)C2CCCCC2)[C@@H](C)CN([C@@H](C)CO)C(=O)c2cc(NC(=O)Nc3ccccc3)ccc2O1 | active
C[C@@H]1CN([C@@H](C)CO)C(=O)c2cc(NC(=O)CCCN(C)C)ccc2O[C@@H]1CN(C)Cc1ccncc1 | inactive
C[C@@H]1CN([C@H](C)CO)C(=O)c2cccc(NC(=O)Nc3cccc4ccccc34)c2O[C@@H]1CN(C)C(=O)Nc1ccc(C(F)(F)F)cc1 | active
C[C@@H]1CCCCO[C@@H](CN(C)C(=O)Nc2ccc(F)cc2)[C@H](C)CN([C@H](C)CO)C(=O)c2cc(NC(=O)Cc3ccccc3)ccc2O1 | inactive
C[C@H]1CN([C@@H](C)CO)C(=O)c2cccc(NC(=O)CCCCCC(=O)Nc3ccccc3N)c2O[C@H]1CN(C)CC1CCCCC1 | inactive
C[C@H](CO)N1C[C@H](C)[C@@H](CN(C)Cc2ccc(-c3ccccc3)cc2)Oc2ccc(NC(=O)Nc3ccc(C(F)(F)F)cc3)cc2C1=O | inactive
C[C@@H]1CN([C@@H](C)CO)C(=O)c2cc(NC(=O)Cn3cnnn3)ccc2O[C@@H]1CN(C)S(=O)(=O)c1ccc(F)cc1 | inactive
C[C@@H]1C=CNN1C(=O)c1cccnc1 | inactive
O=C(C[C@@H]1CC[C@H]2[C@@H](COC[C@@H](O)CN2S(=O)(=O)c2cccc(Cl)c2)O1)N1CCOCC1 | inactive
C[C@@H]1CCCCO[C@H](CN(C)C(=O)NC2CCCCC2)[C@@H](C)CN([C@@H](C)CO)C(=O)c2cc(NS(=O)(=O)c3ccccc3)ccc2O1 | inactive
